From PubChem BioAssay AID686978 (National Center for Advancing Translational Sciences (NCATS), 2013)
Where “and” joins values, the source holds several entries; their conditions need not be identical. Equal entries are not always repeated. In all, about 420,000 compounds went through this assay and about 64,000 (15%) were called active. Not shown: some 27% with an inconclusive outcome. The list is a sample of the results. Unmarked numbers belong to inactive results. Calls follow the shape of the dose curve; as a rule, active = well fitted inhibition curve with a large enough effect; inconclusive = small, poorly fitted or top-dose-only effect; inactive = flat fitted curve, though single readings scatter.

Experiment: qHTS for Inhibitors of human tyrosyl-DNA phosphodiesterase 1 (TDP1): qHTS in cells in absence of CPT; also: nearly all actives have a fitted effect of over 55% in size
Settings: DT40 Tdp1-/- hTDP1 cells, no CPT, ATP luminescence, 48 h; activity change, negative = growth inhibition: at 46.2 µM (top of the series)
From the text: Human tyrosyl-DNA phosphodiesterase 1 (TDP1) is a novel repair gene, and we propose to use it as a new target for anticancer drug development. TDP1 is not an essential protein, but under treatment with topoisomerase I poison (camptothecin: CPT), TDP1 works as a critical factor for cell survival. To directly identify novel TDP1 inhibitors active in a cellular environment, we have knocked-out the Tdp1 gene in chicken DT40 cells (Tdp1-/-) and generated a complemented counterpart cells that contains a stable transfection of the human TDP1 gene (Tdp1-/-;hTDP1 cells). For the primary screen, Tdp1-/-;hTDP1 cells will be exposed to small molecules in the presence or absence of CPT, and their growth kinetics will be evaluated after 48 hours by measuring ATP activity. […] The hit compounds will then be evaluated in the presence or absence of CPT using Tdp1-/- cells. […] In tertiary assays, biochemical gel-based assays will be used to assess whether the hit compounds specifically target TDP1.
To this end, we have screened this cell line against the MLSMR in two primary screens. In one screen we add CPT and in the other we screen in the absence of CPT; this AID represents the screen where CPT was absent.
NIH Chemical Genomics Center [NCGC]
NIH Molecular Libraries Probe Centers Network [MLPCN]
Assay Submitter (PI): Yves Pommier, NCI
DT40-hTDP1 cells without 20 nM Camptothecin (add 20 microL of DMSO in 1 L of cell culture medium) were dispensed at 400 cells/5microL/well in tissue culture treated 1536-well white wall/solid bottom assay plates (Greiner Bio-One North America, NC, U.S.A.) using a Multidrop Combi 8 channel dispenser (Thermo Fisher, Waltham, MA, USA). 23 nL compounds and controls were transferred using the pin tool (Kalypsys, San Diego, CA, USA) to the assay plates. The assay plates were then incubated at 37 masculineC for a minimum 48 hr. Three microL of Cell Titer Glo solution was added to the plates and incubated at RT in dark for 30 min. Luminescence was read using ViewLux (Perkin Elmer) with 1 sec exposure slow speed, high gain and 2x binning.
% is scaled to controls: 0 for no effect and ±100 for the full control effect; potency is read from the fitted curve at half-maximal effect.

| Compound | activity change, negative = growth inhibition [%] | Potency |
| --- | --- | --- |
| Cc1cccc(OCCNC(=O)CSc2ccc(C(F)(F)F)cc2[N+](=O)[O-])c1 |  | 16.4 µM (active) |
| CCOC(=O)CSc1nc2c(c(=O)n(Cc3ccccc3Cl)c(=O)n2C)n1C | -3.48 |  |
| C[C@H](CO)N1C[C@H](C)[C@@H](CN(C)Cc2ccc3c(c2)OCO3)OCc2cnnn2CCCC1=O | -4.82 |  |
| Cc1cc(C)cc(NS(=O)(=O)c2ccc(Oc3ncc(C(F)(F)F)cc3Cl)cc2)c1 |  | 13 µM (active) |
| Cc1nn(C)c(C)c1Sc1ccccc1N | -25.8 |  |
| CC(C)=CC(=O)Nc1nnc(-c2ccc(F)cc2)s1 | -7.58 |  |
| Cc1ccccc1-n1nc(SCC(=O)O)sc1=S | -3.4 |  |
| CCOc1ccc2nc(NCCNC(=O)C(C)(C)C)c(C)cc2c1 | 3.35 |  |
| CCn1c(/C=C/Nc2ccccc2)[n+](CC)c2ccc(C(=O)OCC(F)(F)F)cc21 |  | 14.6 µM (active) |
| CCOC(=O)c1c(C)[nH]c(=S)c(C#N)c1-c1ccccc1 | -20.4 |  |
| O=C(Nc1cccc([N+](=O)[O-])c1)Nc1ccc(Cl)cn1 | -3.01 |  |
| CCCc1ccc(OCC(O)CN2CCN(C(=O)OCC)CC2)cc1 (stereo not drawn) | -15.6 |  |
| COC(=O)c1ccc2c(c1)S(=O)(=O)NC2C (stereo not drawn) | 4.44 |  |
| CCOC(=O)C1CCCN(C(=O)c2cncc(Br)c2)C1 (stereo not drawn) | -10 |  |
| CCOC(=O)c1sc(NC(=O)COc2ncnc3ccccc23)c(C(=O)OCC)c1C | -28 |  |
| COc1ccccc1CN1CCNC(=O)C1CC(=O)N(C)CC1CCOCC1 (stereo not drawn) | 17.6 |  |
| COCCn1c(SCc2nc3cc(OC)c(OC)cc3c(=O)[nH]2)nnc1-c1ccncc1 | -16.8 |  |
| O=C(N=C1SC2CS(=O)(=O)CC2N1c1ccccc1)c1ccccc1 (stereo not drawn) | -18.2 |  |
| CCc1cc(-c2nnn(CCC3COCCO3)c2CC)ccc1-c1cn(Cc2ccc3ccccc3c2)nn1 (stereo not drawn) |  | 5.8 µM (active) |
| CCOC(=O)C1CCN(C(=O)Cc2c(C(=O)O)[nH]c3ccccc23)CC1 | 2.54 |  |
| CC(C)C[C@H](NC(=O)C1CC(=O)N(c2ccc3c(c2)OCCO3)C1)C(=O)NC1CCCC1 (stereo partly drawn) | 7.04 |  |
| CCN(CC)S(=O)(=O)c1ccc(OC(C)C)c(N)c1 | -17.6 |  |
| CCc1ccc(-n2nc(C)c3c(C)cc(=O)n(CC(=O)Nc4ccc(F)cc4C)c32)cc1 | -3.03 |  |
| COC(=O)[C@H](Cc1ccccc1)NC(=O)N1CC(C)OC(C)C1 (stereo partly drawn) | 12 |  |
| O=C(CSc1ccc(-c2ccc(-n3cccn3)cc2)nn1)Nc1ccc([N+](=O)[O-])cc1 | -3.72 |  |
| CCN(C(=O)COC(=O)c1c(NC(C)=O)sc(C)c1C)C1CCS(=O)(=O)C1 (stereo not drawn) | -12.8 |  |

| Compound | activity change, negative = growth inhibition [%] | Potency |
| --- | --- | --- |
| COc1ccc(-c2nc3sc(CCNS(=O)(=O)c4ccc(F)c(C)c4)c(C)n3n2)cc1 |  | 20.6 µM (active) |
| CCn1nccc1C(=O)Nc1ccc(Cl)c(Cl)c1 | -15.9 |  |
| Cc1cccc(NC(=O)CSC(N)=O)c1C |  | 18.4 µM (active) |
| COc1ccccc1N1CCN(c2ncnc3sc(C)c(-c4ccccc4)c23)CC1 | -100 |  |
| CCOC(=O)N1CCN(Cc2nc3cc(NC(=O)CC)ccc3n2CC)CC1 |  | 29.1 µM (active) |
| CN(C)Cc1c(C(=O)N/N=C/c2ccccc2OCc2ccc(F)cc2)nnn1-c1nonc1N | 7.5 |  |
| Cc1nc(CN(C)C(=O)CC2C(=O)NCCN2Cc2ccc(F)cc2)cs1 (stereo not drawn) | -2.58 |  |
| COc1ccc(NC(=O)Cn2c(=O)n(Cc3ccco3)c(=O)c3ccccc32)cc1 | -3.08 |  |
| Cc1ccc(-n2c(=O)c(C#N)cc3c(=O)n4ccccc4nc32)cc1C |  | 23.1 µM (active) |
| Cc1ccc(C(=O)Nc2nc3ccc(Cl)cc3s2)o1 | -29.3 |  |
| O=C(NC1CC(=O)N(c2ccc(F)cc2)C1)c1cccs1 (stereo not drawn) | -16.2 |  |
| COCCN(C(=O)COC(=O)Cc1cccc(OC)c1)c1c(N)n(Cc2ccccc2)c(=O)[nH]c1=O | 16.1 |  |
| COc1cc(/C=N/NC(=O)c2cc(-c3ccccc3C)nc3ccccc23)cc(OC)c1O |  | 6.51 µM (active) |
| Cc1cccc(C2c3c(n(C)c(=O)n(C)c3=O)N=C3c4ccccc4C(=O)C32)c1 (stereo not drawn) | -57.1 |  |
| CCc1ccc(N(CC(=O)NCc2cccnc2)S(=O)(=O)c2ccccc2)cc1 | -24.9 |  |
| COc1ccc(C(=O)N/N=C(\C)CC(=O)Nc2ccc(Cl)cn2)cc1 | -17.9 |  |
| O=C(CSc1ccc(C(F)(F)F)cc1[N+](=O)[O-])NCCOc1ccccc1 | -16.7 |  |
| CCc1nn(CCCN2CCN(c3cccc(Cl)c3)CC2)c(=O)n1CCOc1ccccc1 |  | 15 µM (active) and 5.31 µM (active) |
| Cc1ccc(NC(=O)CSc2nc3c([nH]c4ccccc43)c(=O)n2-c2ccccc2)c(C)c1 |  | 16.4 µM (active) |
| COc1ccc(/C(N)=N/OC(=O)Cc2ccccc2)cc1 | -2.57 |  |
| COc1ccc(S(=O)(=O)N2CCC(C(=O)NCCC(=O)Nc3ccccc3OC)CC2)cc1 | -20.2 |  |
| CC(=O)Nc1ccc(NC(=S)NC(=O)/C=C/c2ccccc2)cc1 | -20.6 |  |
| COc1ccc(Nc2ccc([N+](=O)[O-])cn2)cn1 | -0.0035 |  |
| Cc1ccc(-c2ccnc(-n3ncc(C(=O)N(C)Cc4cccc5ncccc45)c3C3CC3)n2)o1 | -13.8 |  |
| COCCCN(C(=O)Cn1ncc2c(=O)oc3ccc(C)cc3c21)C(C)c1ccncc1 (stereo not drawn) | -2.45 |  |
| O=c1c(Cl)c(NC2CC2)cnn1-c1ccccc1 | -1.63 |  |

| Compound | activity change, negative = growth inhibition [%] | Potency |
| --- | --- | --- |
| O=C(NC1CC1)c1ccc(-c2ccccc2)cc1 |  | 11.6 µM (active) |
| O=C1NC(c2ccccc2)CCC1(Cl)Cl (stereo not drawn) | -3.73 |  |
| Cn1c(CNC(=O)C(C)(C)C)nc2ccccc21 | 14.1 |  |
| CCN(CC)C(=O)C(=O)c1cn(CC(=O)NCc2ccc3c(c2)OCO3)c2ccccc12 | -6.26 |  |
| Cc1cccnc1NC(=O)c1cccc(S(=O)(=O)N2CCN(c3ccc(F)cc3)CC2)c1 |  | 16.4 µM (active) |
| COc1ccc(C(=O)OCC(=O)c2ccc(C)c(S(=O)(=O)N3CCOCC3)c2)cc1OC |  | 11.6 µM (active) |
| CCCCC(=O)Nc1c2c(nn1-c1ccc([N+](=O)[O-])cc1)CS(=O)(=O)C2 | 13.8 |  |
| CC(=O)C1C(c2cccc(Oc3ccccc3)c2)NC(=O)NC1(O)C(F)(F)F (stereo not drawn) | -25.6 |  |
| CCCOc1ccc(C(=O)Nc2ccc3oc(-c4cccc(Cl)c4Cl)nc3c2)cc1 |  | 7.31 µM (active) |
| CCC1(CC)NC(=O)N(Cc2nc3ccccc3s2)C1=O | 0.207 |  |
| COc1ccc(NC(=O)CCCN2C(=O)C(c3ccccc3)Oc3cccnc32)cc1 (stereo not drawn) | 4.59 |  |
| O=C(Nc1ccc(OCCO)cc1)c1csc([C@H]2C[C@H](O)[C@@H](CO)O2)n1 | -6.08 |  |
| CC(C)c1nnc(NC(=O)C2CC(=O)N(CCc3ccc(F)cc3)C2)s1 (stereo not drawn) | -1.1 |  |
| O=C(NN1C(=O)C2C3C=CC(C3)C2C1=O)c1ccco1 (stereo not drawn) | -3.19 |  |
| O=C1OCCC1=COCCCCOC=C1CCOC1=O | -11.8 |  |
| CC1=C(c2ccc(F)cc2)S(=O)(=O)N=C1N1CCC(C(=O)NCCc2ccccc2C)CC1 | -20.4 |  |
| COc1ccc(C(=O)N2CCC[C@@]3(CCN(C(=O)NC(C)C)C3)C2)cc1 | -2.74 |  |
| COc1ccc(CC2(CO)CCN(Cc3cnn(C)c3)CC2)cc1 | -2.37 |  |
| COc1ccc(C/C(N)=N/OC(=O)c2ccco2)cc1OC | -29.2 |  |
| O=S(=O)(NCC1CC1)c1ccc(F)c(Cl)c1 | 28.1 |  |
| O=[N+]([O-])c1ccc(N(CCO)Cc2ccccc2)c([N+](=O)[O-])c1 | -59 |  |
| C/C(=N\NC(=S)NC(C)C)c1ccc(C(C)(C)C)cc1 |  | 20.6 µM (active) |
| Cc1ccc(C(=O)O)c(NC=O)c1OCc1ccccc1 | 34.4 |  |
| CCC(=O)Nc1ccc2nn(-c3ccc(F)cc3)nc2c1 | -27.6 |  |
| COC(=O)[C@]12CCCCC=C1N(Cc1ccc3c(c1)OCO3)C(=O)[C@H](CC(=O)N1CCOCC1)C2 | -9.62 |  |
| NC(=O)c1ccc(Nc2ccc3nonc3c2[N+](=O)[O-])cc1 | -0.787 |  |

| Compound | activity change, negative = growth inhibition [%] | Potency |
| --- | --- | --- |
| COc1ccccc1OCCNCC(O)COc1cccc2[nH]c3ccccc3c12 (stereo not drawn) |  | 16.4 µM (active) |
| COc1ccc(N2CCN(C(=O)c3ccc4c(Cl)c5c(nc4c3)CCCC5)CC2)cc1 |  | 20.6 µM (active) |
| CC1CCC2(CC1)NC(=O)N(CC(=O)NCc1ccco1)C2=O (stereo not drawn) | -3.31 |  |
| O=c1[nH]cnc(O)c1C(c1ccc(F)cc1)c1c(O)nc[nH]c1=O | -6.26 |  |
| CS(=O)(=O)N1CCN(c2ccc(C(=O)NC3C4CC5CC(C4)CC3C5)cc2[N+](=O)[O-])CC1 (stereo not drawn) |  | 23.1 µM (active) |
| CCCOc1ccc(C(=O)C(CCC(CNCC)C(=O)c2ccc(OCCC)cc2)CNCC)cc1 (stereo not drawn) |  | 0.92 µM (active) |
| CN(C)C(=O)CCc1ccc2c3c([nH]c2c1)[C@]1(C)[C@@H](C(=O)N2CCOCC2)C[C@H](CC(=O)NCCc2ccccn2)C(=O)N1CC3 | 6.99 |  |
| COc1ccc(CCNC(=O)c2ccc(NC(=O)CC3SC(N4CCCCC4)=NC3=O)cc2)cc1OC (stereo not drawn) | -8.94 |  |
| C[C@H]1COC(=O)[C@H](CC(=O)OC(C)(C)C)C/C=C\C[C@@H](CC(=O)N[C@H](CO)Cc2ccccc2)C(=O)N1 |  | 14.6 µM (active) |
| O=C(COC(=O)c1ccc(N2CCCC2=O)cc1)c1ccc(OC(F)F)cc1 | -19.2 |  |
| CS(=O)(=O)c1ccc2nc(NC(=O)CN3CCCCCC3)sc2c1 | -4.58 |  |
| C/C(=N\NC(=O)C1(C)CC1(Br)Br)c1ccc(C)cc1C (stereo not drawn) | -28.5 |  |
| CC1CCC2CCCCC2N1C(=O)c1cc([N+](=O)[O-])cc([N+](=O)[O-])c1 (stereo not drawn) |  | 18.4 µM (active) |
| CCCCCCCCCCCC(=O)O | -27.7 |  |
| CCCc1nc2oc3c(=O)[nH]cnc3c2c2c1COC(C)(C)C2 | 0.996 |  |
| CCNC(=S)Nc1ccc(OC(F)(F)F)cc1 | -24.4 |  |
| Cn1c(SCC(=O)Nc2ccc(Br)cc2F)nnc1-c1ccco1 | 6.11 |  |
| Cc1cccc(C)c1NC(=O)C1(N(C(=O)c2ccccn2)c2ccc(O)cc2)CCCCC1 | 3.63 |  |
| N#C/C(=C\N1CCOCC1)S(=O)(=O)c1ccc(Cl)cc1 |  | inactive |
| OCCC1CN(Cc2ccc(Oc3ncccn3)cc2)CCN1CCc1ccccc1 (stereo not drawn) | -23.7 |  |
| COc1cccc(NC(=O)CS(=O)(=O)c2cn(CC(=O)N3CCOCC3)c3ccccc23)c1 | 0.349 |  |
| CCCC(CCC(=O)OC)(C(=O)OCC)c1csc(N)n1 (stereo not drawn) | -2.44 |  |
| Cc1ccc(N2C(=O)CC(NCc3ccc4c(c3)OCO4)C2=O)cc1Cl (stereo not drawn) | -4.98 |  |
| C=CCOC(=O)C1=C[C@@H](c2ccccc2)C[C@@H](OCc2ccc(CO)cc2)O1 | -21.2 |  |
| COCCN(C(=O)CSCc1ccc(C)cc1)c1c(N)n(CC(C)C)c(=O)[nH]c1=O | 20.3 |  |
